Screens (PubChem BioAssay)
mIDH1 inhibitor = qHTS for Inhibitors of mutant isocitrate dehydrogenase 1 (IDH1): qHTS; Potency, µM (series often up to 76.6 µM), inactives show at the top dose activity change, negative = inhibition, hits mostly inhibitors; hit rate 0.093% among 390,000; IDH1-R132H enzyme, NADPH consumption, diaphorase/resazurin fluorescence; further: on the % scale 0 is the no-effect control and ±100 the full control effect; nearly all actives have a fitted effect of over 65% in size
Target sequence (O75874 whole entry R132H, stated change not applied): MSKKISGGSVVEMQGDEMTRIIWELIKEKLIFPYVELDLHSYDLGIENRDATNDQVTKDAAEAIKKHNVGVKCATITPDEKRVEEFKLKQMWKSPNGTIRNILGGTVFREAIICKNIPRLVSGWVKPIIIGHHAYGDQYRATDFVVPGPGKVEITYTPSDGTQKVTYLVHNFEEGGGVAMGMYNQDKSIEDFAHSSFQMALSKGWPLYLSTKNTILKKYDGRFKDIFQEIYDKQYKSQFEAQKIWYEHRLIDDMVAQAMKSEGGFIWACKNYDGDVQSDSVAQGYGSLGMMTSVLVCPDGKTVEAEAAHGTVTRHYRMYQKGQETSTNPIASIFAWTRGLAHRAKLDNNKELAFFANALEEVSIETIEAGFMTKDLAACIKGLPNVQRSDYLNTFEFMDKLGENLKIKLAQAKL
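IDH1-R132H (0.5 ug/mL dispensed) in pH 7.5 Tris buffer was preincubated 30 min with compound, then given a substrate mix of 0.016 mM NADPH and 2 mM alpha-KG for 80 min at room temperature; remaining NADPH was read by diaphorase/resazurin fluorescence.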
ELG1 repair inh = qHTS screen for small molecules that inhibit ELG1-dependent DNA repair in human embryonic kidney (HEK293T) cells expressing luciferase-tagged ELG1. hit rate 2.3% among 330,000. HEK293T ELG1-luciferase reporter, luminescence, 16 h; DNA damage induced by 5-fluorouridine. Potency, µM (highest dose often 46.1 µM), for inactives: top-dose activity change, negative = inhibition, hits mostly inhibitors; further: on the % scale 0 is the no-effect control and ±100 the full control effect; nearly all actives have a fitted effect of over 55% in size
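Reporter activity after DNA damage by 5-fluorouridine is monitored. Compound-treated cells incubate 16 hr at 37 °C, then ONE-Glo is added for 30 min before luminescence reading.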
A549 viability = Nrf2 qHTS screen for inhibitors: counterscreen for cytotoxicity; A549 ARE-Fluc cells, CellTiter-Fluor viability, 18-24 h; Potency, µM (series often up to 46 µM), for inactives: at the top dose activity change, negative = cytotoxicity, usual class: inhibitors; AID 504648, 2011; hit rate 0.16% among 390,000; further: on the % scale 0 is the no-effect control and ±100 the full control effect
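Cytotoxicity counterscreen: CellTiter-Fluor fluorescence was measured in A549 ARE_Fluc cells after 18-24 h of compound exposure in a concentration series. The subsequent BugLite luminescent read reports ARE-luciferase activity.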
Nrf2 inh = Nrf2 qHTS screen for inhibitors; AID 504444, 2011; Potency, µM (titrated, usually from 46 µM), for the others: at the top dose activity change, negative = inhibition, usual class: inhibitors; hit rate 2.1% among 360,000; A549 ARE-Fluc reporter, luciferase luminescence, 18-24 h; further: on the % scale 0 is the no-effect control and ±100 the full control effect; nearly all actives have a fitted effect of over 60% in size
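Nrf2 function is reported as luminescence of an ARE-controlled luciferase in A549 cells. Compounds were tested at several concentrations, and a CellTiter-Fluor read on the same wells flagged cytotoxicity.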
Nrf2 ARE act = qHTS of Nrf2 Activators | AID 624171, 2012 | hit rate 0.31% among 410,000 | Potency, µM (doses to about 46.1 µM), inactives show at the top dose activation, most hits filed as activators | AREc32 ARE-luciferase reporter (MCF7-derived line), luminescence, 24 h; further: % of control where 0% means no effect; nearly all actives have a fitted effect of over 65% in size
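Quantitative high-throughput format: AREc32 reporter cells, 1000 per well, received compound by pin transfer and were incubated 24 hr at 37 deg C, 5% CO2, before Steady-Glo luminescence detection.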
* marks the source's active call; other numbers are inactive results; ? = inconclusive; · = not tested or not shown; [ ] = dose if it differs, or a comment. In the library only some 3.8% were active in any assay of this set; here they are far more common. The call rests on the fitted dose curve; in most records, active means well fitted curve in the direction sought with a large enough effect; inconclusive means small, poorly fitted or top-dose-only effect, or another doubt; inactive means no such curve, though single readings can be large; an effect the other way counts as inactive or inconclusive. Potency means the concentration at half of the fitted maximal effect.

SMILES | mIDH1 inhibitor | ELG1 repair inh | A549 viability | Nrf2 inh | Nrf2 ARE act
O=C(NNC(=O)c1ccccc1OCc1ccc(F)cc1)c1ccccc1O | 34% | 2.3µM* | -1% | -12% | -1%
CCc1ccc(Cn2c(CNS(=O)(=O)c3ccc(F)c(Cl)c3)nc3cccnc32)cc1 | -23% | · | 8% | · | 0%
O=C(Nc1ccc(C(F)(F)F)cc1)c1ccc(NC(=O)C2CCCO2)cc1 (stereo not drawn) | -4% | ? | 2% | 21µM* | 1%
Cc1ccc(S(=O)(=O)N2CCN(C(=O)CC(C)n3cncn3)CC2)cc1C (stereo not drawn) | 3% | 12% | -4% | 8% | 0%
CC(C)(C)OC(=O)N1CCC(c2c(C(=O)NC3CCCCC3)cnn2-c2cccc(Cl)c2)CC1 | -15% | · | -10% | ? | -1%
O=C(CSc1nnc(-c2cccnc2)o1)N1CCCCC1 | -2% | 1% | 2% | ? | -1%
Cc1cccc(NC(=O)c2sc3nc4c(cc3c2N)CN(Cc2ccccc2)CC4)c1 | -10% | · | 0% | 19% | 3%
CCOC(=O)c1ccccc1N/C=C/C(=O)c1ccccc1 | 4% | · | -1% | ? | 10µM*
CCOc1ccc(-c2c(C)nn3c(C)c(C(=O)Nc4ccccc4C(=O)OC)cnc23)cc1OCC | · | · | 11% | 3% | 0%
C=CCn1c2ccccc2c2nnc(SCCCn3c(=O)[nH]c4ccccc43)nc21 | -1% | ? | -14% | 13µM* | 0%
CN(C)c1nc(NNC(=O)c2ccccc2)nc(N(C)C)n1 | 2% | · | 1% | 7% | 0%
Cc1cc(Cl)ccc1NS(=O)(=O)c1ccc2c(c1)CC(C)N2C(=O)C1CCC1 (stereo not drawn) | -12% | · | -2% | 21µM* | 2%
COc1cc(NC(=O)CN2CCN(c3ccccc3O)CC2)c(C)cc1[N+](=O)[O-] | 2% | 21µM* | -2% | -2% | 0%[9.22 µM]
CCOC(=O)c1c(-c2ccc(C)o2)csc1NC(=O)COC(=O)c1ccc(NC(N)=O)cc1 | 4% | ? | -11% | 16µM* | 19%
COc1ccc(N(CC(C)C)S(=O)(=O)c2nnc(NC(=O)c3cccs3)s2)cc1 | -23% | · | -14% | 21µM* | 1%
COc1ccc(C(NCC(=O)NC(C)c2ccc(Cl)cc2)c2ccccc2)cc1 (stereo not drawn) | 3% | ? | ? | 15µM* | 4%
COc1ccc2nc(SCCOC(=O)Nc3ccc(Cl)cc3)nc(C)c2c1 | 1% | ? | ? | 23µM* | 0%
Cc1onc(-c2ccccc2Cl)c1C(=O)N1CCN(c2nc3ccccc3s2)CC1 | -3% | 13µM* | -3% | ? | 0%
Cc1ccc(-c2nnc(Nc3ccccc3)c3ccccc23)cc1S(=O)(=O)N1CCOCC1 | -9% | · | 4% | -9% | 0%
CCOc1ccc(CCNC(=O)c2cc3c(s2)-c2c(C)cccc2OC3)cc1 | 11% | · | 0% | -10% | -1%
O=C(O)CCc1ccc(-c2ccc(Cl)cc2)n1-c1cccc(C(F)(F)F)c1 | -1% | · | 1% | -12% | ?
Cc1ccc2c(c1)C(=O)OC(C(=O)Nc1ccc(C(=O)O)cc1)C2 (stereo not drawn) | 0% | · | -2% | -4% | 0%
COc1ccc(OC)c(-c2nn(-c3ccccc3)cc2C(=O)N2CCc3ccccc3C2)c1 | -1% | ? | ? | ? | 4%
CC[N+](CC)(CC#Cc1ccccc1)CC#Cc1ccccc1 | -9% | ? | 1% | 15µM* | 0%
O=C1C(Cl)=C(NCCc2ccccc2)C(=O)c2ccccc21 | 25% | · | -5% | 2% | ?
SMILES | mIDH1 inhibitor | ELG1 repair inh | A549 viability | Nrf2 inh | Nrf2 ARE act
CC1CCCC(C)N1C(=O)COC(=O)COc1ccc(C#N)cc1 (stereo not drawn) | -6% | 9% | 0% | -9% | 0%
O=C(N/N=C/c1cn[nH]c1-c1ccccc1)c1ccco1 | -10% | 11% | 0% | 6% | 8.9µM*
Cc1ccc(C(=O)OCn2ncc(Cl)c(Cl)c2=O)cc1 | 8% | 7.3µM* | · | ? | ?
COc1ccccc1NC(=O)c1sc(-c2ccc(Cl)cc2)cc1N | 15% | · | 1% | -1% | 0%
CSc1ccc(N/N=C(/C#N)S(=O)(=O)C(C)(C)C)cc1 | -3% | 18µM* | -28% | ? | 2%
CCOC(=O)C1=C(C)NC(C)=C(C(=O)OC)C1c1cccc([N+](=O)[O-])c1 (stereo not drawn) | -26% | -22% | -4% | -22% | 7%
CCc1nc2c(OCc3cc(Cl)cc(Cl)c3)cccn2c1N(C)C(=O)c1ccc(OC)cc1 | · | · | · | · | 7%
COc1ccc(-c2noc(CSc3nnc(-c4ccncc4)n3-c3ccccc3)n2)cc1 | -12% | · | -26% | ? | 4%
